Source: PubChem BioAssay AID2417 (National Center for Advancing Translational Sciences (NCATS), 2010)
About 4,300 (3.1%) of roughly 140,000 compounds were called active. Inconclusive results (about 21%) are left out.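 Rule for the calls: active = readout at or below -70, meaning at least 70% loss of cells showing the perinucleolar compartment, a nuclear body marking cancer cells; inconclusive = readout between -30 and a set limit; inactive = the rest.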 What follows is part of a selection rich in actives, with near analogues and random picks from the rest.

Assay: High Content Assay for Compounds that inhibit the Assembly of the Perinucleolar Compartment;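 note: plate controls were DMSO wells for no effect and camptothecin positive control wells for full effect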
Conditions: PC3M PTB-GFP, PNC prevalence imaging, 16 h; at 10 µM; active compounds read low
In short: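 Read-out is percentage of cells bearing a perinucleolar compartment, from automated 20x imaging of fixed, Hoechst-stained PC3M PTB-GFP cells. Cells were seeded 4 h, then exposed 16 h to compound (23 nl of library stock) in duplicate plates.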

Activity change (PNC), negative = inhibition, inactive:
Cc1ccc(OCC(=O)N/N=C/c2ccncc2)cc1 28.2%, Cc1ccc2c(c1)C(c1ccccc1)N(C(=O)c1ccc(S(=O)(=O)N3CCOCC3)cc1)CC(=O)N2 (stereo unspecified) 7.14%, O=C(COC(=O)c1cc(=O)[nH]c2ccccc12)Nc1nc(-c2cccc(Br)c2)cs1 21.6%, Cc1nn(C)c(C(=O)NNC(=S)NC2CCCCC2)c1Cl 8.24%, Cc1ccc(CNC(=O)COc2ccc3c(c2)CCC3)cc1 -5.6%, NC1=C([N+](=O)[O-])C(c2ccccc2)C2=C(CCCC2=O)O1 (stereo unspecified) 6.59%, O=C(N/N=C/c1cc([N+](=O)[O-])ccc1O)/C(=C\c1cccs1)NC(=O)c1ccccc1 25.3%, COc1ccc(-c2nc(CS(=O)CC(=O)NCc3ccccn3)c(C)o2)cc1 (stereo unspecified) -19.8%, COc1ccc(C(=O)NNC(=S)NC(=O)c2ccccc2[N+](=O)[O-])cc1 -4%, COC(=O)c1ccc(Cc2ccccc2)o1 13.6%, Cc1cc(=O)n2nc(N3CCCC(C(=O)NCCC4=CCCCC4)C3)sc2n1 (stereo unspecified) 6.76%, CCCCN(CC)CCNC(=O)c1[nH]c(C)c(C(C)=O)c1C -4.29%, CCOC(=O)CSC1=C(C#N)C(c2ccco2)C(C(=O)OCc2ccccc2)=C(C)N1 (stereo unspecified) -21.7%, O=c1c2c(ncn1Cc1ccccc1)nc1n2CCC1 -8.18%, CCC1CCCCN1C(=S)Nc1ccc(C(C)=O)cc1 (stereo unspecified) 83.7%, CCC(C)(C)NC(=O)C(c1cccn1C)N(Cc1ccc(C)cc1)C(=O)Cn1nnc2ccccc21 (stereo unspecified) 27.9%, N#C/C(=C/c1ccc(N2CCOCC2)o1)C(=O)N1CCOCC1 61.9%, CC(C)(C)c1cc(C(=O)NCc2cccnc2)ccn1 47.5%, CCOc1cccc(NC(=O)CC#N)c1 -1.74%, Cc1ccc(C(C)NC(=O)Cn2nc(C)c([N+](=O)[O-])c2C)cc1 (stereo unspecified) 1.18%, NS(=O)(=O)c1cc(C(=O)NCCOc2ccccc2)c(Cl)cc1Cl -9.28%, Cc1cnc(C(=O)OCC(=O)Nc2ccc(Cl)cc2Cl)cn1 261%, CC(CC(=O)N1CCN(c2ccccc2)CC1)c1ccccc1 (stereo unspecified) -11.1%, CNC(=O)NC(=O)C(OC(=O)c1cccc(S(=O)(=O)N2CCCCC2)c1)c1ccccc1 (stereo unspecified) -3.58%, Cc1ccc(-c2cn3cc([N+](=O)[O-])ccc3n2)cc1 19.9%, Cc1cccc(N2CCN(C(=O)c3ccccc3NC(=O)C3CCCCC3C(=O)O)CC2)c1 (stereo unspecified) 0.826%, Cc1cc(/C=C2\SC(=Nc3ccc(N4CCOCC4)cc3)N(C)C2=O)c(C)n1-c1cccnc1 -27.8%, O=C(CN1CCN(C(=O)c2cccc(F)c2)CC1)Nc1ccccc1F 6.16%, O=C(CN1CCN(S(=O)(=O)c2ccc(Br)cc2)CC1)Nc1ccccc1C(=O)c1ccccc1 41.1%, Cc1occc1C(=O)NNC(=S)NCC(C)C -25.7%, Cc1ccc(C(=O)OCc2nc(N)nc(Nc3ccccc3C)n2)cc1 -25%, CCOc1ccccc1C(=O)NCCCn1ccnc1 15.6%, O=C(c1cc(-c2ccc(O)cc2)on1)N1CCCc2ccccc21 -28.7%, CCOC(=O)C1C(=O)NCC1c1ccccc1 (stereo unspecified) -16.9%, Cc1nn(-c2ccccc2)c(C)c1/C=C/C(=O)OC(C)C(N)=O (stereo unspecified) 7.76%, NC(=O)CCC(NS(=O)(=O)c1ccc(Cl)cc1)C(=O)NCc1ccccc1Cl (stereo unspecified) -7.93%, COCCn1c(=O)[nH]c(=O)c2cc(C(=O)c3cc(OC)ccc3O)cnc21 -8.95%, CC1CCCN(S(=O)(=O)c2ccc(N(C(=O)c3cnccn3)C(C(=O)NC3CCCCC3)c3cccs3)cc2)C1 (stereo unspecified) 13.4%, CCCN=C1NC(=O)C(CC(=O)NCCc2ccc(OC)c(OC)c2)S1 (stereo unspecified) 58.6%, O=C(OCC(=O)c1c[nH]c2ccccc12)c1cccc(O)c1 49.4%, O=C(CSCc1ccc(Cl)cc1)N1CCCCC1 0.451%, CCOc1ccccc1NC(=O)Nc1cc(OC)ccc1OC 48.5%, CCCOC(=O)c1[nH]c2c(c1C)C(=O)CC(c1cc(OC)c(OC)c(OC)c1)C2 (stereo unspecified) 10.3%, CC1=C(C(=O)Nc2ccccc2)C(c2ccco2)C(C#N)=C(SCC(N)=O)N1 (stereo unspecified) -15.2%, CCCC(=O)C1CCN(Cc2ccccc2)CC1 -25.7%, COc1cccc(/C=N\NC(=O)C2=NNC(=O)C2C)c1O (stereo unspecified) -8.21%, CCCc1[nH]nc2c1C(C1CC=CCC1)C(C#N)=C(N)O2 (stereo unspecified) 26.7%, COC(=O)c1c(NC(=O)c2cccs2)sc2c1CCCC2 -6.02%, Cc1ccc(/C(N)=N/OC(=O)COc2ccc(Cl)c(C)c2)cc1 48.8%

Activity change (PNC), negative = inhibition, active:
CCn1c(SCC(=O)Nc2ccccc2F)nc2c(c1=O)SC(C)C2 (stereo unspecified) -100%, CC1(C)Cc2cccc(OCC(=O)Nc3nccs3)c2O1 -87.8%, c1n[nH]c(NCc2ccc3c(c2)OCO3)n1 -81.5%, Cc1ccc(N2CCN(c3ccc(C)cc3)C2c2ccccn2)cc1 -81.6%, Cc1cc(Nc2ccccc2)n(C(=O)c2ccc(N)cc2)n1 -86.2%, CSc1ccccc1NC(=O)c1cc(C2CC2)on1 -108%, O=C1CCCc2nn(-c3ccccc3)nc21 -100%, N#CC1=C(N)Oc2c(sc3ccccc23)C1c1ccco1 (stereo unspecified) -91.1%, O=C(ON=C1CCN(S(=O)(=O)c2ccccc2)CC1)c1ccc(Cl)cc1 -100%, Cc1ccc(-n2c(SCC(=O)Nc3ncc(Cl)cc3Cl)nc3ccccc32)cc1 -115%, COc1ccc(NC(=O)COC(=O)c2ccc(NS(=O)(=O)/C=C/c3ccccc3)cc2)cc1 -91.4%, COc1ccccc1N1CCN(C(=O)C(=O)N/N=C/c2ccccc2F)CC1 -114%
